Reference: the supplement of paper PMC10338343
± gives the standard deviation. In all, about 3,000 sequences were measured (“pre-steady-state target cleavage rate”: median about 0.0079, highest 2% from about 0.2 on). The sample as a whole holds a higher share of the highest values than the screen did.

test system: MILI (PIWIL2) piRISC loaded with piRNA #2 (26 nt); assay: pre-steady-state target cleavage rate (min^-1); MIWI and MILI are mouse PIWI proteins and EfPiwi is from a freshwater sponge; tags in brackets are library labels; higher = faster piRNA-guided slicing of the target; conditions: guide: piRNA #2 5'p-UUAGGUAACCCAGUAGAUCCAGAGGA; auxiliary factor: 500 nM mouse GTSF1
Experimental: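 Cleave-'n-Seq: a library of target RNAs (target site embedded in constant flanks, ACAGCATTCCGCGTTAGTGATATCCG... 5' flank; DNA-blocked outside the site) at 0.1 nM was incubated with 1 nM active mouse MILI or MIWI piRISC (synthetic 5'-monophosphorylated piRNA guide) with or without 500 nM mouse GTSF1 at 33 °C for 1 min to 16 h. Uncleaved targets were sequenced and normalised to non-target controls, and the pooled three trials were fitted to a burst-and-steady-state model to give the pre-steady-state cleavage rate (min^-1; k3 is constrained to at most 1e-4). Sequence is the target site only; target names encode pairing extent (gX:gY) and contiguous / 1-mismatch / 2-mismatch / bulge geometry. Fits with R² ≤ 0 are excluded.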

Row | Sequence | pre-steady-state target cleavage rate
1 | CUUAAGCUCUGGUUCUACUGGGUUACCAAA | 0.199 ± 0.063
2 | CUUAUCCUCUGGAUCUACUGGGUUACGUAA | 0.0586 ± 0.014
3 | CUUAAGCUCUGGAUCUACUGGGUGUACCUAA | 0.0345 ± 0.0091
4 | CUUAACCUCUGGUUCUACUGGGUUACCAAA | 0.134 ± 0.037
5 | CUUAACCUCUGGAUUACUGGGUUACCUAA | 0.0792 ± 0.024
6 | CUUAUCCUCUGGAGCUACUGGGUUACCUAA | 0.238 ± 0.052
7 | CUUAAGGUCUGGAUCUACUGGGUUACCUUAA | 0.0607 ± 0.015
8 | CUUAUCCUCUGGUAGUACUGGGUUACCUAA | 0.103 ± 0.035
9 | CUUAUCCUCUGGAUCUACUGGGGUUACCUAA | 0.0435 ± 0.012
10 | CUUAAGCUCUGGAUCUUCUGGGUUUCCUAA | 0.0561 ± 0.017
11 | CUUAAGGACUGGAUCUACUGGGUUACCUAG [g2:g22:cont:t1G] | 0.0474 ± 0.017
12 | CUUAUCCUCUGGAUCUGCUGGGUUACCUAA | 0.0654 ± 0.015
13 | CUUAUCCUCUGGAACUACUGGGUUUCCUAA | 1.1 ± 0.56
14 | CUUAAGGUCUGCAUCUACUGGGUAACCUAA | 0.00707 ± 0.006
15 | CUUAUCCUCUGGAUGUACUGGGUAACCUAA | 0.0198 ± 0.0082
16 | CUUAACCUCUGGAUCUAGUGGGAUACCUAA | 0.0146 ± 0.0055
17 | CUUAUCCUCUGAGAUCUACUGGGUUACCUAA | 0.106 ± 0.02
18 | CUUAACCUCUGGAUCUACUGGGUUAGCCUAA | 0.15 ± 0.035
19 | CUUAUCCUCUGGAACUACUGGGUUACCUAA | 0.188 ± 0.042
20 | CUUAUACUCUGGAUCUACUGGGUUACCUAA | 0.0651 ± 0.014
21 | CUUAACCUCUGGAUCUUCUGGGUUUCCUAA | 0.243 ± 0.083
22 | CUUAACCUCUGGAACUACUGGGUUACGUAA | 0.118 ± 0.051
23 | CUUAAGCUCUGGAUCUACUGGGCUUACCUAA | 0.019 ± 0.0061
24 | CUUAACCUCUGGAUCUAUUGGGUUACCUAA | 0.0785 ± 0.023
25 | CUUAACCUCUCGAUCUACUGGGUUACGUAA | 0.052 ± 0.017
26 | CUUAAGGUCUGGAUCUACUGGGUUUACCUAA | 0.0618 ± 0.011

Row | Sequence | pre-steady-state target cleavage rate
27 | CUUAUCCUCUGUAUCUACUGGGUUACCUAA | 0.0865 ± 0.015
28 | CUUAUCCUCUGGAUCUACUGGGAUAGCUAA | 0.0182 ± 0.0088
29 | CUUAAGGUGUGGAUCAACUGGGUUACCUAA | 0.014 ± 0.0076
30 | CUUAAGCACUGCAUCUACUGGGUUACCUAA | 0.0725 ± 0.015
31 | CUUAUCCUCUGGUUCUAGUGGGUUACCUAA | 0.134 ± 0.028
32 | CUUAUCCUCUGGUUCUACUGGGUUUCCUAA | 2.2 ± 1.7
33 | CUUAACCUCUGGUAUCUACUGGGUUACCUAA | 0.584 ± 0.19
34 | CUUAACCUCUGCAUCUACUGGGUUACGUAA | 0.155 ± 0.069
35 | CUUAACCUCUGGUUCUACUGGGUUACCUUA | 0.3 ± 0.087
36 | CUUAUGCUCUGGAUCUACUGCGUUACCUAA | 0.0127 ± 0.0036
37 | CUUAAGCUGCUGGAUCUACUGGGUUACCUAA | 0.0417 ± 0.015
38 | CUUAACCUCUGGCUCUACUGGGUUACCUAA | 0.8 ± 0.2
39 | CUUAGCCUCUGGAUCUACUGGGUUACCUAA | 0.218 ± 0.05
40 | CUUAAGCCUGGAUCUACUGGGUUACCUAA | 0.104 ± 0.026
41 | CUUAUCCUCUGGAUCAACAGGGUUACCUAA | 0.0724 ± 0.01
42 | CUUAUCCUCUGGAUCUCCUGGGUUACCUAA | 0.459 ± 0.18
43 | CUUAACCUCUGGAUUCUACUGGGUUACCUAA | 0.273 ± 0.093
44 | CUUAACAUCUGGAUCUACUGGGUUACCUAA | 0.114 ± 0.019
45 | CUUAUCCUCUGGAUGUACUGGGUUACGUAA | 0.0286 ± 0.0078
46 | CUUAACCUCUCGAUCUACUGGGUAACCUAA | 0.0796 ± 0.017
47 | CUUAUCCUCUGGUACUACUGGGUUACCUAA | 0.754 ± 0.23
48 | CUUAAGCUGACGAUCUACUGGGUUACCUAA | 0.0365 ± 0.015
49 | CUUAUCCUCUGGAUGUACAGGGUUACCUAA | 0.135 ± 0.011
50 | CUUAAGGACUGGAUCUACUGGGUUACCUUAA | 0.0243 ± 0.014
51 | CUUAACACUCUGGAUCUACUGGGUUACCUAA | 0.0824 ± 0.024
52 | CUUAUCCUCUGGAUCUACUGGGUUACCUA | 0.159 ± 0.032

Row | Sequence | pre-steady-state target cleavage rate
53 | CUUAACCUCUGGAUCUACGGGGUUACCUAA | 0.0813 ± 0.012
54 | CUUAAGGUCUGCAUCUACUGGGUUACCUAA | 0.0733 ± 0.018
55 | CUUAAGGAGUGGAUCUACUGGGUUACCGUAA | 0.0155 ± 0.0079
56 | CUUAAGCUCUGGAUCUACUGGGUUCCCUAA | 0.0477 ± 0.017
57 | CUUAACCUCUGGCAUCUACUGGGUUACCUAA | 2.04 ± 1.1
58 | CUUAACCUCUGGUACUACUGGGUUACCUAA | 0.256 ± 0.074
59 | CUUAAGCUCUGGAUCUACAGGGUUACGUAA | 0.0394 ± 0.01
60 | CUUAACCUCUGCAUCUACAGGGUUACCUAA | 0.0773 ± 0.014
61 | CUUAACCUCUGGACUACUGGGUUACCUAA | 0.156 ± 0.037
62 | CUUAUCCUGUGGAUCUACUGGGUUACGUAA | 0.0102 ± 0.0038
63 | CUUAACCACUGCAUCUACUGGGUUACCUAA | 0.0927 ± 0.018
64 | CUUAAGGAGACCUAGAUGACGGUUACCGAA | < 0.0001
65 | CUUAACCUCUGCAUGUACUGGGUUACCUAA | 0.117 ± 0.016
66 | CUUAACCUCUGUAUCUACUGGGUUACCUAA | 0.071 ± 0.013
67 | CUUAAGCUCUGGAUCUACUGGGUUAACUAA | 0.095 ± 0.017
68 | CUUAAGCACUGGAUCUACUGGGUUACCUAA | 0.113 ± 0.02
69 | CUUAAGGACAGGAUCUACAGGGUUACCUAA | 0.0375 ± 0.014
70 | CUUAAGCUCUGGAGCUACUGGGUUACCUAA | 0.0783 ± 0.014
71 | CUUAUCCUCUGGAACUACUGGGUAACCUAA | 0.0599 ± 0.022
72 | CUUAUCCUCUGGAUCUACAGGGUUACCUAA | 0.119 ± 0.016
73 | CUUAAGGAGACCUUCUACUGGGGUACCUAA | < 0.0001
74 | CUUAUCCUCUGGACCUACUGGGUUACCUAA | 0.0996 ± 0.024
75 | CUUAACCUCUGGAUCUACUGGGUUAGCUAA | 0.112 ± 0.022
76 | CUUAACCUCAGCAUCUACUGGGUUACCUAA | 0.111 ± 0.027
77 | CUUAUCCUCUGGAUACUACUGGGUUACCUAA | 0.0816 ± 0.019
78 | CUUAUCCUCUCGAUCUACUGGGUUACCAAA | 0.13 ± 0.025
